These results are taken from PubChem BioAssay (NCI).

About 79,000 compounds went through this panel and 15% of them were active in at least one assay; those are over-represented in the sample as a whole. A number with no mark means an inactive call. The source made the active and inactive calls. Rule as the data show it: active = growth inhibition above about 70%; inactive = the rest.

A short description of test [1]: NCI Yeast Anticancer Drug Screen. Data for the rad50 strain (AID 155).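 Also: 0% = growth of vehicle-only cultures of the same strain.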 As to conditions: S. cerevisiae rad50 strain growth inhibition, hits give high values. The procedure, abridged:
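Compounds were tested on a yeast strain with an engineered DNA damage repair alteration; the reported value is growth inhibition normalised to vehicle treatment.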

Test [2] can be described thus: NCI Yeast Anticancer Drug Screen. Data for the mec2-1 strain (AID 157). As to conditions: S. cerevisiae mec2-1 strain, hits give high values. In outline:
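Using mec2-1 yeast: add compound, measure growth, express inhibition versus vehicle-treated cultures.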

Test [3] is described as follows: NCI Yeast Anticancer Drug Screen. Data for the sgs1 mgt1 strain (AID 161).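 Also: 0% = growth of cultures given vehicle only.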 The settings on record: S. cerevisiae sgs1 mgt1 strain, hits give high values. The procedure, abridged: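 This yeast growth screen uses a strain with defined DNA-repair lesions; compound-treated growth is compared with vehicle-treated growth.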
Test [4] in a line: NCI Yeast Anticancer Drug Screen. Data for the cln2 rad14 strain (AID 165).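 Also: 0% = growth equal to vehicle treated cultures.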 As to conditions: S. cerevisiae cln2 rad14 strain, hits give high values. The procedure, abridged:
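Yeast strain cln2 rad14, bearing defects in cell cycle control and DNA repair, serves as the test system; values reflect growth inhibition compared with vehicle.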

A short description of test [5]: NCI Yeast Anticancer Drug Screen. Data for the bub3 strain (AID 167). The settings on record: S. cerevisiae bub3 mutant strain, hits give high values. In outline:
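Growth of a checkpoint-deficient yeast mutant is measured after compound exposure. Values represent inhibition relative to vehicle.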

Test [6] can be described thus: NCI Yeast Anticancer Drug Screen. Data for the mlh1 rad18 strain (AID 175). As to conditions: S. cerevisiae mlh1 rad18 strain growth inhibition, hits give high values. The procedure, abridged: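 Steps: expose repair-defective yeast to compound; measure growth; express inhibition against vehicle-treated controls.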
Where [7] appears, read: at 5.0 µM (retest, dose inferred, filed as 0.5).
The mark [8] stands for this setting: at 50.0 µM (retest, dose inferred, filed as 5.0).

On to `CCCC[N-]CC(O)C[NH-].O=C(O)CC(=O)O.[Pt+2]` (configuration not stated), for which the growth inhibition is 2% in test [1] (setting [7]); 6% in test [1] (setting [8]); 11.6% in test [1] (at 50.0 µM); -10% in test [2] (setting [7]); -23% in test [2] (setting [8]); 23.2% in test [2] (at 50.0 µM). Besides, the growth inhibition in test [3] (setting [7]) is 1%; in test [3] (setting [8]), 6%; in test [3] (at 50.0 µM), 22.2%; in test [4] (setting [7]), 1%; in test [4] (setting [8]) it was 7%; in test [4] (at 50.0 µM), 80% (active). Moreover, the growth inhibition in test [5] (setting [7]) was 3%; in test [5] (setting [8]), 4%; in test [5] (at 50.0 µM) it was 0.55%; in test [6] (setting [7]), 0%; in test [6] (setting [8]), -7%; in test [6] (at 50.0 µM), 29.9%.
For `CCCCCCCCCCCCSCCCN`, the growth inhibition was -6% in test [1] (setting [7]); 99% (active) in test [1] (setting [8]); 99.2% (active) in test [1] (at 50.0 µM); -3% in test [2] (setting [7]); 99% (active) in test [2] (setting [8]); 99.5% (active) in test [2] (at 50.0 µM). In addition, the growth inhibition in test [3] (setting [7]) is -1%; in test [3] (setting [8]), 99% (active); in test [3] (at 50.0 µM), 99.2% (active); in test [4] (setting [7]), -9%; in test [4] (setting [8]), 99% (active); in test [4] (at 50.0 µM), 99.5% (active). Further, the growth inhibition in test [5] (setting [7]) is -5%; in test [5] (setting [8]) it was 99% (active); in test [5] (at 50.0 µM), 99.5% (active); in test [6] (setting [7]), -9%; in test [6] (setting [8]), 99% (active); in test [6] (at 50.0 µM), 99.5% (active).
As to `Cc1cc(O)c(C(=O)/C=C/c2ccnc3ccccc23)c(=O)o1`, the growth inhibition in test [1] (setting [7]) is -7%; in test [1] (setting [8]) it was 5%; in test [1] (at 50.0 µM) it was -9.7%; in test [2] (setting [7]) it was -17%; in test [2] (setting [8]) it was -1%; in test [2] (at 50.0 µM), -6.65%. Moreover, the growth inhibition was 6% in test [3] (setting [7]); 20% in test [3] (setting [8]); -2% in test [3] (at 50.0 µM); 11% in test [4] (setting [7]); 8% in test [4] (setting [8]); -13.4% in test [4] (at 50.0 µM). The growth inhibition in test [5] (setting [7]) is 22%; in test [5] (setting [8]), 8%; in test [5] (at 50.0 µM), -4.8%; in test [6] (setting [7]), 15%; in test [6] (setting [8]), 8%; in test [6] (at 50.0 µM), -23.2%.
Take `CCCCCCCCC[n+]1cccc(C(=O)c2ccccc2)c1`: the growth inhibition was -1% in test [1] (setting [7]); 53% in test [1] (setting [8]); 51.6% in test [1] (at 50.0 µM); 4% in test [2] (setting [7]); 56% in test [2] (setting [8]); 24.8% in test [2] (at 50.0 µM). For the same compound, the growth inhibition in test [3] (setting [7]) was -165%; in test [3] (setting [8]), 77% (active); in test [3] (at 50.0 µM), 72.7% (active); in test [4] (setting [7]), -4%; in test [4] (setting [8]) it was 42%; in test [4] (at 50.0 µM), 3.95%. Besides, the growth inhibition in test [5] (setting [7]) is 0%; in test [5] (setting [8]), 70% (active); in test [5] (at 50.0 µM) it was 82.5% (active); in test [6] (setting [7]), 36%; in test [6] (setting [8]), 78% (active); in test [6] (at 50.0 µM), 72.7% (active).
Regarding `Cc1ccc(NC(=O)CC2SC(=Nc3ccc(Cl)cc3)NC2=O)cc1C` (configuration not stated), the growth inhibition in test [1] (setting [7]) is 79% (active); in test [1] (setting [8]) it was -11%; in test [1] (at 50.0 µM) it was 99.2% (active); in test [2] (setting [7]), 57%; in test [2] (setting [8]), 5%; in test [2] (at 50.0 µM), 99.5% (active). In addition, the growth inhibition in test [3] (setting [7]) was 65%; in test [3] (setting [8]), 0%; in test [3] (at 50.0 µM) it was 99.3% (active); in test [4] (setting [7]), 41%; in test [4] (setting [8]), 18%; in test [4] (at 50.0 µM) it was 98.3% (active). Moreover, the growth inhibition in test [5] (setting [7]) was 89% (active); in test [5] (setting [8]), 11%; in test [5] (at 50.0 µM), 99.1% (active); in test [6] (setting [7]), 31%; in test [6] (setting [8]), 12%; in test [6] (at 50.0 µM), 99.2% (active).
Regarding `CCN1CCC(O)(/C=C/c2ccccc2)C(C(=O)/C=C/c2ccccc2)C1` (configuration not stated), the growth inhibition in test [1] (setting [7]) is 11%; in test [1] (setting [8]), 89% (active); in test [1] (at 50.0 µM) it was 97.7% (active); in test [2] (setting [7]), 6%; in test [2] (setting [8]), 80% (active); in test [2] (at 50.0 µM), 98.2% (active). The growth inhibition in test [3] (setting [7]) is 13%; in test [3] (setting [8]), 82% (active); in test [3] (at 50.0 µM) it was 97.8% (active); in test [4] (setting [7]) it was 13%; in test [4] (setting [8]), 74% (active); in test [4] (at 50.0 µM), 85.1% (active). The growth inhibition in test [5] (setting [7]) is 8%; in test [5] (setting [8]), 94% (active); in test [5] (at 50.0 µM), 98.9% (active); in test [6] (setting [7]), 19%; in test [6] (setting [8]), 93% (active); in test [6] (at 50.0 µM) it was 96% (active).
With `O/N=C1/CC2CCCc3ccc4cccc1c4c32` (configuration not stated), the growth inhibition in test [1] (setting [7]) was -18%; in test [1] (setting [8]), -10%; in test [1] (at 50.0 µM) it was 60.2%; in test [2] (setting [7]), -18%; in test [2] (setting [8]), -3%; in test [2] (at 50.0 µM) it was 22.4%. Further, the growth inhibition in test [3] (setting [7]) was -18%; in test [3] (setting [8]), 15%; in test [3] (at 50.0 µM) it was 22.9%; in test [4] (setting [7]) it was -24%; in test [4] (setting [8]), -20%; in test [4] (at 50.0 µM) it was 12.2%. The growth inhibition in test [5] (setting [7]) was -12%; in test [5] (setting [8]), 25%; in test [5] (at 50.0 µM), 81.8% (active); in test [6] (setting [7]) it was -26%; in test [6] (setting [8]), 3%; in test [6] (at 50.0 µM) it was -4%.
Turning to `Nc1ccc2c(c1)CN1C(=O)c3ccccc3C1=N2`, the growth inhibition in test [1] (setting [7]) was 24%; in test [1] (setting [8]), 54%; in test [1] (at 50.0 µM) it was 67.3%; in test [2] (setting [7]) it was 8%; in test [2] (setting [8]) it was 22%; in test [2] (at 50.0 µM), 34.6%. The growth inhibition is -3% in test [3] (setting [7]); 12% in test [3] (setting [8]); 5.55% in test [3] (at 50.0 µM); 23% in test [4] (setting [7]); 18% in test [4] (setting [8]); 36.6% in test [4] (at 50.0 µM). Moreover, the growth inhibition in test [5] (setting [7]) is 3%; in test [5] (setting [8]), 19%; in test [5] (at 50.0 µM), 22.4%; in test [6] (setting [7]), 11%; in test [6] (setting [8]), 19%; in test [6] (at 50.0 µM), 46%.
Consider `Cc1ccc(Sc2ccc3ccccc3n2)cc1`, for which the growth inhibition in test [1] (setting [7]) is 2%; in test [1] (setting [8]), -34%; in test [1] (at 50.0 µM) it was 36%; in test [2] (setting [7]), -3%; in test [2] (setting [8]), 46%; in test [2] (at 50.0 µM), 37.5%. Also, the growth inhibition in test [3] (setting [7]) is 15%; in test [3] (setting [8]) it was 37%; in test [3] (at 50.0 µM) it was 50.2%; in test [4] (setting [7]), -18%; in test [4] (setting [8]), -24%; in test [4] (at 50.0 µM) it was 50.2%. For the same compound, the growth inhibition in test [5] (setting [7]) is 1%; in test [5] (setting [8]), 30%; in test [5] (at 50.0 µM), 67%; in test [6] (setting [7]), 0%; in test [6] (setting [8]), 18%; in test [6] (at 50.0 µM), 2.25%.
